# Results taken from PubChem BioAssay (NCATS).
# Records with an inconclusive call do not appear. Entries that show only a call come without a potency. The source made the active and inactive calls. The call rests on the fitted dose curve; in most records, active means well fitted curve in the direction sought with a large enough effect; inconclusive means small, poorly fitted or top-dose-only effect, or another doubt; inactive means no such curve, though single readings can be large; an effect the other way counts as inactive or inconclusive.
# Key:
# [1] = qHTS assay for measurement of the activity of small molecule inhibitors on Zika virus induced Caspase-3 activity in human iPSC derived neural progenitor cells (hNPCs) (AID 1224857); further: nearly all actives have a fitted effect of over 65% in size
# Method in brief: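 After overnight (16–20 h) culture at 350 cells/well, hNPCs get compound, then ZIKV 2 FFU/cell one hour later. Six hours on, Caspase-Glo 3/7 is added and luminescence measured.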
# [2] = qHTS assay for measurement of the activity of small molecule inhibitors on Zika virus induced Caspase-3 activity in human astrocytoma cells (AID 1224859)
# Method in brief: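 Inhibition of Zika-induced caspase-3/7 activity: SNB-19 cells, 1 h compound pretreatment, ZIKV 2 FFU/cell for 6 h at 37 C, Caspase-Glo luminescence read-out.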
# [3] = qHTS assay to identify small molecule inhibitors of chordoma cells - UCH-1 (AID 1259355); further: nearly all actives have a fitted effect of over 55% in size
# Method in brief: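 800 cells/well, overnight attach; compounds pinned at 15 concs, then auranofin/camptothecin/doxorubicin/rubitecan/topotecan combo added; 48hr 37 C, 5% CO2; CellTiter-Glo, 30min RT, luminescence.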
# [4] = P-glycoprotein substrates identified in KB-8-5-11 adenocarcinoma cell line, qHTS therapeutic library screen (AID 1346987); conditions: outcome: dose series up to 44.5 µM; further: series mostly up to about 44 µM; nearly all actives have a fitted effect of over 65% in size
# Method in brief: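 Compounds are pinned in dose-response onto KB-8-5-11 cells (500 cells/well, colchicine-free medium) and left 72 h at 37 degree C. CellTiter-Glo luminescence then yields AC50 values.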
# [5] = NS1 protein of Zika virus - qHTS assay to identify small molecule inhibitors in human HEK 293 cells (AID 1347053); further: series mostly up to about 46 µM; nearly all actives have a fitted effect of over 55% in size
# Method in brief: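 TR-FRET signal from two anti-ZIKV NS1 antibodies quantified NS1 in HEK 293 cells 24 h after MR766 infection at MOI = 0.5; compounds were added 1 h before virus. Uninfected cells and infected cells defined the NS1 normalization range.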
# [6] = qHTS of pediatric cancer cell lines to identify multiple opportunities for drug repurposing: Primary screen for TC32 cells (AID 1347089); further: nearly all actives have a fitted effect of over 60% in size
# Method in brief: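 TC32 cells, 500-1,000/well in growth medium, compound-treated 48 h at 37 °C; viability from CellTiter-Glo luminescence. Primary screen: MIPE 11-point (0.78 nM–46 µM final), NPC 8-point (0.59 nM–46 µM final); confirmatory at 11-point dilutions.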
# [7] = qHTS of pediatric cancer cell lines to identify multiple opportunities for drug repurposing: Primary screen for DAOY cells (AID 1347090); further: series mostly up to about 46 µM; nearly all actives have a fitted effect of over 55% in size
# Method in brief: (§1)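 Cell viability, CellTiter-Glo luminescence; 500-1,000 cells/well, 8- or 11-point titration, 48 h compound exposure at 37 degrees C, 5% CO2. Controls: DMSO neutral, bortezomib 2.3 µM final as positive.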
# [8] = qHTS of pediatric cancer cell lines to identify multiple opportunities for drug repurposing: Primary screen for SJ-GBM2 cells (AID 1347091)
# Method in brief: as §1
# [9] = qHTS of pediatric cancer cell lines to identify multiple opportunities for drug repurposing: Primary screen for A673 cells (AID 1347092); further: nearly all actives have a fitted effect of over 45% in size
# Method in brief: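 A673 cells (500-1,000 cells/well) were treated 48 hours at 37 degrees C with compounds at 11-point (0.78 nM to 46 µM) or 8-point (0.59 nM to 46 µM) dilutions. Viability read by CellTiter-Glo luminescence; concentration-response curves fitted.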
# [10] = qHTS of pediatric cancer cell lines to identify multiple opportunities for drug repurposing: Primary screen for SK-N-MC cells (AID 1347093); further: potency means the concentration at half of the fitted maximal effect
# Method in brief: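 Metabolically active cells were quantified by ATP-dependent luminescence (CellTiter-Glo, 15 min at room temperature) following 48 h treatment. Cells had been plated at 500-1,000 per well and settled for 5 h beforehand.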
# [11] = qHTS of pediatric cancer cell lines to identify multiple opportunities for drug repurposing: Primary screen for BT-37 cells (AID 1347094); further: series mostly up to about 57 µM
# Method in brief: (§2)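 Viability was measured as metabolically active cells after 48 hours of treatment, read by CellTiter-Glo luminescence. Compounds were tested at multiple final concentrations, giving concentration-response curves.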
# [12] = qHTS of pediatric cancer cell lines to identify multiple opportunities for drug repurposing: Primary screen for NB-EBc1 cells (AID 1347095)
# Method in brief: as §2
# [13] = qHTS of pediatric cancer cell lines to identify multiple opportunities for drug repurposing: Primary screen for U-2 OS cells (AID 1347096); further: nearly all actives have a fitted effect of over 50% in size
# Method in brief: (§3)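 Cells (500-1,000/well) rested 5 h, then received compounds for 48 h; metabolically active cells were measured by CellTiter-Glo luminescence. Final concentrations spanned up to 46 µM (MIPE, 11-point) or 0.59 nM-46 µM (NPC, 8-point) in primary screens, 11-point in follow-ups.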
# [14] = qHTS of pediatric cancer cell lines to identify multiple opportunities for drug repurposing: Primary screen for Saos-2 cells (AID 1347097); further: nearly all actives have a fitted effect of over 40% in size
# Method in brief: as §2
# [15] = qHTS of pediatric cancer cell lines to identify multiple opportunities for drug repurposing: Primary screen for SK-N-SH cells (AID 1347098); further: nearly all actives have a fitted effect of over 65% in size
# Method in brief: as §3
# [16] = qHTS of pediatric cancer cell lines to identify multiple opportunities for drug repurposing: Primary screen for NB1643 cells (AID 1347099); further: nearly all actives have a fitted effect of over 50% in size
# Method in brief: as §2
# [17] = qHTS of pediatric cancer cell lines to identify multiple opportunities for drug repurposing: Primary screen for LAN-5 cells (AID 1347100)
# Method in brief: as §3
# [18] = qHTS assay to identify small molecule inhibitors of chordoma cells - UCH-2 (AID 1259356); further: series mostly up to about 46 µM
Compound,outcome [1],outcome [2],outcome [3],outcome [4],outcome [5],outcome [6],outcome [7],outcome [8],outcome [9],Potency [10],outcome [11],outcome [12],outcome [13],outcome [14],outcome [15],Potency [16],outcome [17],outcome [18]
CC(=O)OCC(=O)[C@@]1(O)CC[C@H]2[C@@H]3CCC4=CC(=O)C=C[C@]4(C)[C@@]3(F)[C@@H](O)C[C@@]21C,inactive,inactive,inactive,inactive,inactive,inactive,inactive,inactive,inactive,inactive,inactive,inactive,inactive,inactive,inactive,inactive,inactive,
COc1ccc(Cc2cnc(N)nc2N)cc1OC,inactive,inactive,inactive,inactive,inactive,inactive,inactive,inactive,inactive,7.5 µM (active),inactive,inactive,inactive,inactive,,,inactive,
C[C@H]1COc2c(C3(N)CC3)c(F)cc3c(=O)c(C(=O)O)cn1c23,inactive,inactive,inactive,inactive,inactive,inactive,inactive,,inactive,inactive,inactive,inactive,inactive,inactive,inactive,inactive,inactive,
O=C1c2ccccc2S(=O)(=O)N1CCCCN1CCN(c2ncccn2)CC1,inactive,inactive,inactive,inactive,inactive,inactive,inactive,inactive,inactive,inactive,inactive,inactive,inactive,inactive,inactive,inactive,inactive,
CO[C@@]1(NC(=O)C(C(=O)O)c2ccc(O)cc2)C(=O)N2C(C(=O)O)=C(CSc3nnnn3C)CO[C@@H]21 (stereo partly specified),inactive,inactive,inactive,inactive,inactive,inactive,inactive,inactive,inactive,,,inactive,inactive,inactive,inactive,inactive,inactive,
COc1ccc(C(=O)N2CCN(CC(=O)N3CCOCC3)CC2)cc1,inactive,inactive,inactive,inactive,inactive,inactive,inactive,,inactive,inactive,inactive,inactive,inactive,inactive,inactive,,inactive,
Cc1ccc(C(C)C)c(O)c1,inactive,inactive,,inactive,inactive,inactive,inactive,inactive,inactive,inactive,inactive,inactive,inactive,inactive,inactive,inactive,inactive,inactive
CC(O)CCCCn1c(=O)c2c(ncn2C)n(C)c1=O (stereo unspecified),inactive,inactive,inactive,inactive,inactive,inactive,inactive,inactive,inactive,inactive,inactive,inactive,inactive,inactive,inactive,,inactive,
CCOc1cc(NC(C)=O)ccc1C(=O)OC,inactive,inactive,inactive,inactive,inactive,inactive,inactive,inactive,inactive,,inactive,inactive,inactive,inactive,,,inactive,
O=C(O)c1ccccc1C(=O)Nc1ccc(S(=O)(=O)Nc2nccs2)cc1,inactive,inactive,inactive,inactive,inactive,inactive,inactive,inactive,inactive,,inactive,inactive,inactive,inactive,inactive,inactive,inactive,
COc1ccc(O)cc1,inactive,inactive,inactive,inactive,inactive,,inactive,,inactive,inactive,inactive,inactive,inactive,,inactive,inactive,inactive,
C[n+]1ccccc1/C=N/O,inactive,inactive,inactive,inactive,inactive,inactive,inactive,inactive,inactive,inactive,inactive,inactive,inactive,inactive,inactive,inactive,inactive,
CCN1CC(CCN2CCOCC2)C(c2ccccc2)(c2ccccc2)C1=O (stereo unspecified),inactive,inactive,inactive,,inactive,inactive,inactive,inactive,inactive,,inactive,inactive,,inactive,inactive,inactive,inactive,inactive
CC(CN(C)C)C(C)(O)Cc1ccc(Cl)cc1 (stereo unspecified),inactive,inactive,inactive,inactive,inactive,inactive,inactive,inactive,inactive,inactive,inactive,inactive,,inactive,inactive,,inactive,
CC(C)CCOC(=O)c1ccc(N(C)C)cc1,inactive,inactive,inactive,inactive,inactive,inactive,inactive,inactive,inactive,,inactive,inactive,inactive,inactive,,inactive,inactive,
Cc1ccc(S(=O)(=O)NC(=O)NC2CCCCC2)cc1,inactive,inactive,inactive,inactive,inactive,inactive,inactive,inactive,inactive,inactive,inactive,inactive,,inactive,,,inactive,
CCCOC(=O)c1ccc(N)cc1,inactive,inactive,inactive,inactive,inactive,inactive,inactive,inactive,inactive,inactive,inactive,inactive,,inactive,inactive,inactive,inactive,

Compound,outcome [1],outcome [2],outcome [3],outcome [4],outcome [5],outcome [6],outcome [7],outcome [8],outcome [9],Potency [10],outcome [11],outcome [12],outcome [13],outcome [14],outcome [15],Potency [16],outcome [17],outcome [18]
O=C(O)CNC(=O)c1ccccc1I,inactive,inactive,inactive,inactive,inactive,inactive,inactive,inactive,inactive,inactive,inactive,inactive,inactive,inactive,inactive,inactive,inactive,
CCOC(N)=O,inactive,inactive,inactive,inactive,inactive,inactive,inactive,inactive,inactive,inactive,inactive,inactive,inactive,inactive,inactive,inactive,inactive,
Cc1onc(-c2ccccc2)c1-c1ccc(S(N)(=O)=O)cc1,inactive,inactive,inactive,,inactive,inactive,inactive,,inactive,inactive,inactive,inactive,inactive,inactive,inactive,inactive,inactive,inactive
CC(=O)N[C@@H](CC(C)C)C(=O)O,inactive,inactive,inactive,inactive,inactive,inactive,inactive,inactive,inactive,inactive,inactive,inactive,inactive,inactive,inactive,,inactive,
CC1(C)[C@@H](OC(=O)CCC(=O)O)CC[C@]2(C)[C@H]3C(=O)C=C4[C@@H]5C[C@@](C)(C(=O)O)CC[C@]5(C)CC[C@@]4(C)[C@]3(C)CC[C@@H]12,inactive,inactive,inactive,inactive,inactive,inactive,inactive,,inactive,inactive,inactive,inactive,inactive,inactive,inactive,inactive,inactive,
CC(=O)N[C@H]1[C@H]([C@H](O)[C@H](O)CO)OC(C(=O)O)=C[C@@H]1N=C(N)N,inactive,inactive,inactive,inactive,inactive,inactive,inactive,inactive,inactive,inactive,,inactive,inactive,inactive,inactive,inactive,inactive,
O=C1c2cccc(O)c2C(=O)c2c(O)cccc21,inactive,inactive,inactive,,inactive,inactive,inactive,inactive,inactive,inactive,inactive,,inactive,inactive,inactive,inactive,,inactive
CC(=O)N[C@@H](Cc1ccc(O)cc1)C(=O)O,inactive,inactive,inactive,inactive,inactive,inactive,inactive,inactive,inactive,,inactive,inactive,,,inactive,inactive,inactive,
Cc1cc(=O)[nH]c(=S)[nH]1,inactive,inactive,inactive,inactive,inactive,inactive,inactive,inactive,inactive,,inactive,inactive,inactive,,inactive,,inactive,
CCCCCC(C)N (stereo unspecified),inactive,inactive,inactive,inactive,inactive,inactive,inactive,inactive,inactive,inactive,inactive,inactive,inactive,inactive,inactive,inactive,inactive,
COc1ccc(C(=O)NCc2ccc(OCCN(C)C)cc2)cc1OC,inactive,inactive,inactive,inactive,inactive,inactive,inactive,inactive,inactive,inactive,inactive,inactive,inactive,inactive,,,inactive,
c1ccc2[nH]ccc2c1,inactive,inactive,inactive,inactive,inactive,inactive,inactive,inactive,inactive,inactive,inactive,inactive,inactive,inactive,inactive,inactive,inactive,
CCOc1ccccc1O[C@H](c1ccccc1)[C@H]1CNCCO1,inactive,inactive,inactive,,inactive,inactive,inactive,inactive,inactive,inactive,inactive,inactive,inactive,inactive,,,inactive,inactive
CN1CC(=O)NC1=N,inactive,inactive,inactive,inactive,inactive,inactive,inactive,inactive,inactive,,inactive,inactive,inactive,inactive,,inactive,inactive,
CCCCOC(=O)c1ccc(N)cc1,inactive,inactive,inactive,,inactive,inactive,inactive,inactive,inactive,,inactive,,inactive,inactive,inactive,inactive,inactive,inactive
CCCCCCCC(=O)OCC(O)CO (stereo unspecified),inactive,inactive,inactive,inactive,inactive,inactive,inactive,inactive,inactive,inactive,inactive,inactive,inactive,inactive,inactive,,inactive,
O=C(O)c1ccc(OCCCOc2ccc(C(=O)O)cc2)cc1,inactive,inactive,inactive,inactive,inactive,inactive,inactive,inactive,inactive,inactive,inactive,inactive,inactive,inactive,,inactive,inactive,
